An excerpt weighted towards active compounds, which were near 9.9% of everything screened.
KB-V1 MDR tox = KB-V1 MDR subline cytotoxicity | KB-V1 MDR cells viability, CellTiter-Glo, 72 h | Potency, µM (highest dose often 46.1 µM), most hits filed as cytotoxic | 400,000 compounds, 3.4% hits | AID 1347076; further: potency means the concentration at half of the fitted maximal effect; on the % scale 0 is the no-effect control and ±100 the full control effect; nearly all actives have a fitted effect of over 60% in size
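KB-V1, DMEM (no phenol red) + 10% FBS; cpd pin-transferred, titration series; 72 h, 37 degrees C; CellTiter-Glo, luminescence. Data normalized, curve-fit.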
MCF10A rereplic = induces DNA re-replication in MCF 10a normal breast cells. MCF 10A DNA re-replication, Hoechst nuclear intensity, 48 h. Potency, µM (series often up to 46.1 µM), inactives show top-dose activity, positive = re-replication, actives largely listed as activators. 350,000 compounds, 2.9% hits; further: potency means the concentration at half of the fitted maximal effect; % of control where 0% means no effect; nearly all actives have a fitted effect of over 50% in size
SW480 rereplic = DNA re-replication induction in SW480 cells. SW480 DNA re-replication, Hoechst DNA content imaging, 48 h. Potency, µM (doses to about 46.1 µM), inactives show at the highest dose re-replication activation, most hits filed as activators. 340,000 compounds, 1.8% hits. AID 624297; further: potency means the concentration at half of the fitted maximal effect; % of control where 0% means no effect; nearly all actives have a fitted effect of over 55% in size
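Treated cells incubate 48 hr (37 C, 5% CO2), are stained 40 min with Hoechst, and nuclear fluorescence is enumerated; a rise in nuclei with high DNA signal marks re-replication.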
IL1B secr inh = inflammasome signaling inhibition, IL-1 beta readout; THP-1 LPS/ATP IL-1B secretion, AlphaLISA, 16 h; stronger effect = lower value; 360,000 compounds, 4.7% hits; activity change, % at 57.5 µM; in the data active means activity change below about -50%; inconclusive means mostly about -30% to -49%; further: on the % scale 0 is the no-effect control and ±100 the full control effect
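Secreted IL-1B measured by AlphaLISA bead assay after 16 h compound exposure of THP-1 cells; compounds (final up to 57.5 uM) added 1 h before LPS (250 ng/mL) and ATP (1.25 mM) stimulation; lower signal means less secretion.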
KB-3-1 tox = kills parental KB-3-1 adenocarcinoma cells. KB-3-1 viability, CellTiter-Glo ATP luminescence, 72 h. Potency, µM (doses to about 46.1 µM), hits mostly cytotoxic. 400,000 compounds, 1.4% hits; further: potency means the concentration at half of the fitted maximal effect; on the % scale 0 is the no-effect control and ±100 the full control effect; nearly all actives have a fitted effect of over 60% in size
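Cytotoxicity in the drug-sensitive parental line KB-3-1 was scored as loss of CellTiter-Glo luminescence following 72 h incubation with compound. Values come from curve fitting of normalized concentration-response data.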
* = called active by the depositor; [ ] = remark or other dose. Unless noted, the call rests on the fitted dose curve; in most records, active means well fitted curve in the direction sought with a large enough effect; inconclusive means small, poorly fitted or top-dose-only effect, or another doubt; inactive means no such curve, though single readings can be large; an effect the other way counts as inactive or inconclusive.

What do the screens show for `Oc1ccc(/C=N/N2CCN(C3c4ccccc4-c4ccccc43)CC2)cc1`?
KB-V1 MDR tox: inactive; MCF10A rereplic: inconclusive; SW480 rereplic: -13%; IL1B secr inh: -64*; KB-3-1 tox: inactive

Results for Cc1c(Br)c([N+](=O)[O-])nn1CC(=O)N1CCc2ccccc2C1 ?
KB-V1 MDR tox: 16µM*; MCF10A rereplic: 1%; SW480 rereplic: -13%; IL1B secr inh: 9; KB-3-1 tox: inactive

Results for O=C(NCc1ccco1)c1ccc2c(c1)N(Cc1ccccc1)C(=O)CS2 ?
KB-V1 MDR tox: 5.8µM*; MCF10A rereplic: -6%; SW480 rereplic: 2%; IL1B secr inh: -2; KB-3-1 tox: inactive

How did Cc1sc2ncnc(NCC3CCCO3)c2c1C (stereo not drawn) do in these assays?
KB-V1 MDR tox: inactive; MCF10A rereplic: 3%; SW480 rereplic: 3%[9.22 µM]; IL1B secr inh: 11; KB-3-1 tox: inactive

What do the screens show for `COc1ccc2cnn(CCOc3cc(C)ccc3C(C)C)c(=O)c2c1OC`?
KB-V1 MDR tox: 6.5µM*; MCF10A rereplic: inconclusive; SW480 rereplic: inconclusive; IL1B secr inh: 21; KB-3-1 tox: inactive

What do the screens show for `Cc1sc2ncnc(N3CCN(CCOc4ccc(Cl)cc4)CC3)c2c1C`?
KB-V1 MDR tox: inconclusive; MCF10A rereplic: 18µM*; SW480 rereplic: inconclusive; IL1B secr inh: -58*; KB-3-1 tox: inconclusive

What do the screens show for `Cc1nc2c(C(=O)N3CCCC3)cnn2c(C)c1Cc1c(F)cccc1Cl`?
KB-V1 MDR tox: 23µM*; MCF10A rereplic: 2%; SW480 rereplic: 1%; IL1B secr inh: -2; KB-3-1 tox: inactive

How did CN(C)CCCN(C(=O)c1ccco1)c1nc2ccc(Br)cc2s1 do in these assays?
KB-V1 MDR tox: inactive; MCF10A rereplic: -1%; SW480 rereplic: inconclusive; IL1B secr inh: -70*; KB-3-1 tox: inactive

What do the screens show for `COc1ccc2[nH]c(=O)c(CN(CCCN(C)C)C(=O)Nc3ccc(F)cc3)cc2c1`?
KB-V1 MDR tox: inactive; MCF10A rereplic: 2%; SW480 rereplic: -3%; IL1B secr inh: -10; KB-3-1 tox: inactive

Results for CN(C)c1ccc(/C=C/c2cccc[n+]2[O-])cc1 ?
KB-V1 MDR tox: inactive; MCF10A rereplic: -36%; SW480 rereplic: inconclusive; KB-3-1 tox: inactive

How did COc1cc2c(=O)n(CC3CCCO3)c(=O)n(CC(=O)Nc3ccccc3)c2cc1OC (stereo not drawn) do in these assays?
KB-V1 MDR tox: inactive; MCF10A rereplic: -6%; SW480 rereplic: -15%; IL1B secr inh: -20; KB-3-1 tox: inactive

What do the screens show for `CCOC(=O)C(CC)c1cc2n(c(=O)c1C#N)CCC21OCCO1` (stereo not drawn)?
KB-V1 MDR tox: inactive; IL1B secr inh: 23; KB-3-1 tox: inactive

Results for COc1cc(C(=O)N=c2sc3c(C)ccc(OC)c3n2C)cc(OC)c1OC ?
KB-V1 MDR tox: inactive; MCF10A rereplic: 14%; SW480 rereplic: -4%; IL1B secr inh: 43; KB-3-1 tox: inconclusive

What do the screens show for `CCOc1cc(C(=O)OCC(=O)c2c(N)n(C)c(=O)n(C)c2=O)cc(OCC)c1OCC`?
KB-V1 MDR tox: 18µM*; MCF10A rereplic: 3%; SW480 rereplic: 0%; IL1B secr inh: 12; KB-3-1 tox: inactive

How did Cc1nc2ccccc2cc1OCc1ccc(Cl)cc1 do in these assays?
KB-V1 MDR tox: 1.8µM*; MCF10A rereplic: inconclusive; SW480 rereplic: 1%; IL1B secr inh: inconclusive; KB-3-1 tox: 2.6µM*

Results for CCc1c(-c2ccccc2F)ncn1Cc1cccc(-c2ccccc2)c1 ?
KB-V1 MDR tox: inconclusive; IL1B secr inh: 3; KB-3-1 tox: inconclusive

Results for CN(CC(=O)Nc1sccc1C(N)=O)S(=O)(=O)c1ccc(Cl)cc1 ?
MCF10A rereplic: inconclusive; SW480 rereplic: 1%; IL1B secr inh: 0

What do the screens show for `COc1ccc(C)cc1S(=O)(=O)N1CCCC(C(=O)N2CCN(c3ccccc3F)CC2)C1` (stereo not drawn)?
MCF10A rereplic: 14%; SW480 rereplic: inconclusive; IL1B secr inh: -7

Results for Cc1cccc(-n2ccnc2SCC(=O)Nc2ccccc2C(F)(F)F)c1 ?
KB-V1 MDR tox: inconclusive; KB-3-1 tox: inactive

Results for Cc1cccc(C)c1NC(=S)N1CCCN(Cc2ccc(F)cc2)C1 ?
KB-V1 MDR tox: inactive; MCF10A rereplic: -1%; SW480 rereplic: -5%; IL1B secr inh: -51*; KB-3-1 tox: inactive

Results for Cc1cc(Br)ccc1NC(=O)c1sc2ncnc(N3CCN(c4ccccn4)CC3)c2c1C ?
KB-V1 MDR tox: inconclusive; MCF10A rereplic: 7.3µM*; SW480 rereplic: 15µM*; IL1B secr inh: -77*; KB-3-1 tox: 6.5µM*

Results for CC(C)C(=O)OCc1cn(-c2ccc(Cl)c(Cl)c2)nn1 ?
KB-V1 MDR tox: inactive; MCF10A rereplic: -4%; SW480 rereplic: -7%; IL1B secr inh: 27; KB-3-1 tox: inactive

How did Cc1ccccc1CN1C[C@@H]2C[C@@H](c3cn[nH]c3-c3ccc(F)cc3)N3CCC[C@@]23C1=O do in these assays?
KB-V1 MDR tox: inactive; MCF10A rereplic: 20%; SW480 rereplic: 39%; IL1B secr inh: -51*; KB-3-1 tox: inactive

How did COc1cc(CNC(=O)Nc2nc(C(N)Cc3ccc(C(F)(F)F)cc3)cs2)cc(OC)c1OC (stereo not drawn) do in these assays?
KB-V1 MDR tox: inactive; IL1B secr inh: -59*; KB-3-1 tox: inconclusive

How did CCc1ccc(NC(=O)CN(c2ccccc2)S(=O)(=O)N(C)C)cc1 do in these assays?
KB-V1 MDR tox: inactive; MCF10A rereplic: -1%; SW480 rereplic: 1%; IL1B secr inh: -17; KB-3-1 tox: inactive

What do the screens show for `CC1CN(C(=O)C2CCCC2)C(C)CN1C(=O)C1CCCC1` (stereo not drawn)?
KB-V1 MDR tox: 10µM*; MCF10A rereplic: 1%; SW480 rereplic: -2%; IL1B secr inh: 0; KB-3-1 tox: inactive

Results for CCN(C(=O)c1sc2nc3n(c(=O)c2c1C)CCCC3)c1ccccc1F ?
KB-V1 MDR tox: inactive; KB-3-1 tox: inactive

Results for Cc1ccc(N(CC(=O)NCC2CCCO2)S(=O)(=O)c2ccc(Cl)cc2)cc1C (stereo not drawn) ?
KB-V1 MDR tox: inactive; MCF10A rereplic: 1%; SW480 rereplic: -7%; IL1B secr inh: -16; KB-3-1 tox: inactive

How did CC1CN(C(=S)Nc2ccccc2C(F)(F)F)CC(C)O1 (stereo not drawn) do in these assays?
KB-V1 MDR tox: inconclusive; MCF10A rereplic: 0%; SW480 rereplic: -3%; IL1B secr inh: inactive; KB-3-1 tox: inactive

Compound activity as filed in PubChem BioAssay.
